# Assay outcomes (PubChem BioAssay)
# Pf Dd2 growth: qHTS Primary assay for Inhibitors of Plasmodium falciparum Dd2 growth in vitro; P. falciparum Dd2 growth, SYBR Green, 72 h; Potency, µM (top dose mostly 28.9 µM), without a hit: at the top dose activity, negative = inhibition, actives largely listed as inhibitors; hit rate 4.3% among 120,000; AID 1347417, 2020; active means well fitted inhibition curve with a large enough effect;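 further: plate controls were DMSO vehicle for no effect and reference drug for full effect; nearly all actives have a fitted effect of over 65% in size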
#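 Readout: SYBR Green fluorescence, 485 nm excitation, 535 nm emission, after ~16 h lysis at 37C. Before that, Dd2-infected red cells (2.5% hematocrit) grew 72 h with compound, 29 uM top final concentration.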
# * = called active by the depositor; i = inactive; [ ] = remark or other dose. Many of the other results were omitted from the sample, so hits are more common in it than they were. Potency means the concentration at half of the fitted maximal effect.
SMILES,Pf Dd2 growth
CC(=O)N1CCc2c(sc3c2c(=O)n(Cc2ccccc2)c(=O)n3Cc2cc(C)ccc2C)C1,-16%
COCCN1C(=O)CC[C@@]2(C(=O)NCc3ccncc3)CCCC[C@H]12,10%
COc1ccc2sc(N(Cc3cccnc3)C(=O)COc3ccccc3)nc2c1,i
COc1ccc(N2CC3CCC(C2)N3Cc2ccccc2)cc1,-11%
CCOc1ccccc1CN1CCC2(CCN(C(=O)C3CCCC3)CC2)Oc2ccccc21,-17%
Cc1cccc(-c2nc(Cn3c(=O)cc(-c4ccccc4)c4c(C)nn(C)c43)c(C)o2)c1,-12%
Cc1ccc(C)c(N2CCN(C(=O)CN3CCSc4ccccc43)CC2)c1,7%
Cc1cc(C)c(NC(=O)Cn2cccc2-c2nc(-c3ccc(F)cc3)no2)c(C)c1,95%
CCOc1ccc(NC(=O)CSc2nnc(NC(=O)Nc3ccccc3)s2)cc1,29%
OC(c1cccc(C(F)(F)F)c1)c1nc(Nc2cccc(Cl)c2)n[nH]1 (stereo unspecified),7.9µM*
O=C(NC1CCCCCC1)c1ccc2c(c1)sc1nc(-c3ccc(F)cc3)cn12,6%
CC(C)(Oc1ccc(Cl)cc1)C(=O)Nc1ccc(-c2nc3ncccc3o2)cc1,i
Cc1ccc(S(=O)(=O)N2CCCN(C(=O)C3CC3)c3ccccc32)cc1F,i
O=C1CCC(CCC(=O)N[C@@H]2COCC[C@@H]2Oc2ccc(F)cc2)=NN1,-1%
Cc1nc(N2CCCCC2)n(CC(=O)Nc2cccc(F)c2)c(=O)c1C,4µM*
N#Cc1ccc(CN2CC(CNC(=O)c3ccccc3)C3(C2)CN(c2ccccc2)C3)cc1 (stereo unspecified),-8%[44.1 µM]
CC(C)CCN1CCC(O)(c2csc(CN3CC[C@@H](O)C3)n2)CC1,-16%[44.1 µM]
O=C(O)c1ccc2nc(-c3cc4cc(F)ccc4oc3=O)[nH]c2c1,-1%
CCc1sc(Nc2cccc(C)c2)nc1-c1cc2cccc(OC)c2oc1=O,-1%
Cc1ccc(C2Cn3nnc(-c4nc(-c5ccccc5Br)no4)c3CO2)c(C)c1 (stereo unspecified),i
COC[C@H]1NC(=O)CC[C@H]1C(=O)O,i
Cc1ccncc1-c1c(C)nn2c1N(Cc1ccc(C(=O)O)cc1)CCC2,i
CCC(=O)Nc1ccc(C2(C(=O)N3CCN(c4ccccc4F)CC3)CCC2)cc1,-10%
Cc1ccc(C(=O)N2CCCCCNC(=O)CC2c2ccccc2)s1 (stereo unspecified),-12%
CCC(C)NC(=O)Cn1nc2c(cc1=O)CCCCC2 (stereo unspecified),-17%
SMILES,Pf Dd2 growth
O=C1NCC2(CCN(Cc3ccc(F)cc3)CC2)Oc2ccccc21,-12%
O=C1NC2(CCCN(Cc3ccncc3)C2)Oc2ccccc21 (stereo unspecified),-21%[44.1 µM]
CC(=O)N1CC(CO)C2(CCN(Cc3ccc(C)o3)CC2)C1 (stereo unspecified),-9%
CCNC(=O)[C@@H]1C[C@H](N)CN1C(=O)Cc1ccc(OC)cc1OC,13%
COc1ccc(-c2ccccc2NC(=O)C2CCCN(Cc3c(O)cccc3OC)C2)cc1 (stereo unspecified),1.8µM*
O=C1Cc2c(-c3cccc(CO)c3)n[nH]c2CN1CC1CC1,12%[44.1 µM]
COc1ccc(C(=O)N2CCC3(CC2)C(OC)CN3c2cccc(F)c2)cc1 (stereo unspecified),i
CCc1cccc(C)c1NC(=O)Cn1c(N(C)Cc2ccccc2)nc(C)cc1=O,11µM*
COc1ccc(OC)c(NC(=O)c2oc3c(c2C)-c2nn(Cc4ccc(Cl)cc4)cc2CC3)c1,10µM*
COc1cc(C2c3c(-c4cc(C)ccc4O)n[nH]c3C(=O)N2CCCO)ccc1OCCC(C)C (stereo unspecified),3.2µM*
CNC(=O)c1cccc(Nc2ncc3c(n2)CN([S+](=O)([O-])c2cccc(OC)c2)CCN3)c1,3%
CCc1ccc(NC(=O)C2CCCN2S(=O)(=O)c2cccc3nsnc23)cc1 (stereo unspecified),30%
Cc1cccc(OC[C@H]2C[C@@H](NCc3c(C)noc3C)[C@H](O)[C@@H]2O)n1,-26%[44.1 µM]
CC1=C[C@@H](CNC(=O)c2ccccc2)[C@H](C(C)C)C[C@H]1Cc1nc2ccc(C)cc2[nH]1,0%[44.1 µM]
COc1cc(NC(=O)c2cccc(F)c2)ccc1NC(=O)c1cc2ccccc2o1,6%
COCCn1cnc2ccc(OCc3ccc(C(F)(F)F)cc3)nc2c1=O,-2%[44.1 µM]
c1cnc2c(c1)nc1n2[C@@H](CNC2CCOCC2)COC1,19%[44.1 µM]
CCOC(=O)c1ccc(Nc2c(-c3ccc(O)c(OC)c3)nc3nc[nH]n23)cc1,33%[0.594 µM]
COc1cccc(NC(=O)c2c(-c3cnn(C)c3NCc3ccc(C#N)cc3)noc2C)c1,-4%
Fc1ccc(Nc2c3c(nc4ccccc24)CCC3)cc1,-11%
O=C(c1ccccc1Cl)N1CCN(CCc2ccccn2)CC1,3.5µM*
COCC1CN(C(C)=O)CC12CCN(Cc1cc(F)c(F)cc1F)CC2 (stereo unspecified),-17%
CCC(C(=O)NC1CCN(c2cc(C(F)(F)F)nc(C)n2)CC1)c1ccccc1 (stereo unspecified),-13%
COC(=O)[C@H](NC(=O)[C@@]1(O)C[C@@H](O)[C@H](O)[C@@H](NC(=O)Nc2ccc(C(C)=O)cc2)C1)C(C)C,29%
CCCCCC(=O)Nc1nc2c(s1)C[C@@H]1[C@](C)(CO)[C@H](O)CC[C@@]1(C)[C@@H]2CC(=O)N[C@H](C)c1ccccc1,5µM*
SMILES,Pf Dd2 growth
O=c1c2c(n(Cc3ccccc3)n1-c1ccccc1)CN(Cc1ccc3[nH]ccc3c1)CC2,3.2µM*
CC(C)(C)OC(=O)N1CCC(c2c(C(=O)NCCc3ccccc3)cnn2-c2ccc(F)cc2F)CC1,5.6µM*
CC(C)c1ccc(C(=O)N2C[C@@H](CO)[C@H](c3ccncc3)C2)cc1,14%
CCOc1ccc(NC(=O)c2cc3nc(-c4ccc(OC)cc4)cc(C(F)(F)F)n3n2)cc1,70%
CCCSC1=NC2(CCN(C(=O)NC3CCCCC3)CC2)N=C1c1ccc(Cl)cc1,7%
O=C(CCC1CCCC1)NCC(=O)N1CCCCCNC(=O)CC1c1ccccc1 (stereo unspecified),-16%
Clc1ccc(C2Cn3nnc(-c4nc(-c5cccc(Cl)c5)no4)c3CO2)cc1 (stereo unspecified),i
O=C(NC1C[C@H]2CC[C@@H](C1)N2C(=O)CCCc1ccccc1)c1ccc(F)cc1 (stereo partly specified),8.9µM*
CCOc1ccccc1NC(=O)c1c(OC)cc(=O)n2c1CCCC2,i
COc1ccccc1C1C=C(c2ccc(F)cc2)Nc2nc(-c3ccc(Cl)cc3)nn21 (stereo unspecified),11µM*
Cc1cn2nc(C(=O)Nc3ccccc3C)cc2c(N(C)Cc2ccccc2)n1,-13%
Cc1ccn2c(C(=O)NCC3CCN(c4cnn(C)c(=O)c4)C3)nnc2n1 (stereo unspecified),2%
CCCCC(=O)N1CC(=O)Nc2ccc(F)cc2C1c1ccc(F)cc1 (stereo unspecified),7.9µM*
Cc1ccc(CNC(=O)c2cc3c(N4CCSCC4)nc(C)cn3n2)cc1,i
Cc1ccccc1C(=O)N(C)Cc1cccc(C(F)(F)F)c1,14µM*
